GRP78 ERSR act: inducers of ER stress response in human glioma cells. U87-MG GRP78 promoter luciferase reporter, 16 h. Potency, µM, inactives show top-dose activation, actives largely listed as activators. AID 602332. 420,000 compounds, 0.02% hits; also: potency is read from the fitted curve at half-maximal effect; series mostly up to about 76 µM; % of control where 0% means no effect; nearly all actives have a fitted effect of over 35% in size
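ERSR induction read as luciferase luminescence (Bright-Glo, 10 min at room temperature) in stably transfected human U87-MG glioma cells exposed to compounds for 16 h, using GRP78 as sensor.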
Eya2 inh: inhibitors of human Eya2 phosphatase activity | 330,000 compounds, 0.006% hits | O00167 | Potency, µM (doses to about 76.9 µM), without a hit: at the top dose activity, negative = inhibition, usual class: inhibitors | recombinant Eya2, OMFP fluorescence dephosphorylation (OMFP is methylfluorescein phosphate); also: potency is read from the fitted curve at half-maximal effect; % is scaled to controls: 0 for no effect and ±100 for the full control effect
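Eya2 protein (added as 0.2 uM solution) was preincubated with compound for 10 min at ambient temperature in 50 mM HEPES pH 7.5, 50 mM NaCl, 5 uM MgCl2, 0.05% BSA, 1 mM DTT. OMFP (added at 50 uM) then reacted 10 min; fluorescence read at 485/525 nm.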
CtBP-E1A inh: blocks the CtBP interaction with E1A; AlphaScreen GST-E1A/His-CtBP binding, 1536-well; hits give low values; activity change, % (no concentration beside the values); 340,000 compounds, 0.49% hits; AID 651724; in the data active = activity change below about -65%; inconclusive = mostly about -30% to -63%; also: % is scaled to controls: 0 for no effect and ±100 for the full control effect
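Steps: dispense buffer (Tris pH 8.0, NaCl 300 mM, TCEP 1 mM, BSA, Tween 20); add 5X protein mix (GST-E1A, His-CtBP, 125 nM each); pin 23 nL compound; 2 h at 37 °C, dark; add 5X beads (50 ug/mL); 1 h; read.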
Six1-Eya2 blk: inhibitors of human Six1/Eya2 interaction | AID 651725 | Q15475+O00167 | activity change, % (no concentration beside the values) | AlphaScreen GST-Six1/His-Eya2 binding, biochemical; hits give low values | 360,000 compounds, 0.56% hits; in the data active = activity change below about -65%; inconclusive = mostly about -30% to -63%; also: % is scaled to controls: 0 for no effect and ±100 for the full control effect
Target sequence (O00167 whole entry, looked up): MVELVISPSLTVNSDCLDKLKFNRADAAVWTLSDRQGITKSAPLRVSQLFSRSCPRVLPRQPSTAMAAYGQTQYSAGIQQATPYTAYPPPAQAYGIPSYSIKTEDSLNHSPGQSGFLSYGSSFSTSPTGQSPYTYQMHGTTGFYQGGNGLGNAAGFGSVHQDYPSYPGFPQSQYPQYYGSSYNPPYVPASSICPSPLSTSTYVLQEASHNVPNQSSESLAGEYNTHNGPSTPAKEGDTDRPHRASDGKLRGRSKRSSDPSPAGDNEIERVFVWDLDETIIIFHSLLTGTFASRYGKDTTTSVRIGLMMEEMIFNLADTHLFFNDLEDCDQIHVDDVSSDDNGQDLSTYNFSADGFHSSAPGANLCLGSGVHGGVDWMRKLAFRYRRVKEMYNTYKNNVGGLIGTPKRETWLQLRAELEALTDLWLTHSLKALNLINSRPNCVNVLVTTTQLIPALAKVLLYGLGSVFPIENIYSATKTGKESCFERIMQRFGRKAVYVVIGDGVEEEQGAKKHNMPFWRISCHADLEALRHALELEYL
Target sequence (Q15475 whole entry, looked up): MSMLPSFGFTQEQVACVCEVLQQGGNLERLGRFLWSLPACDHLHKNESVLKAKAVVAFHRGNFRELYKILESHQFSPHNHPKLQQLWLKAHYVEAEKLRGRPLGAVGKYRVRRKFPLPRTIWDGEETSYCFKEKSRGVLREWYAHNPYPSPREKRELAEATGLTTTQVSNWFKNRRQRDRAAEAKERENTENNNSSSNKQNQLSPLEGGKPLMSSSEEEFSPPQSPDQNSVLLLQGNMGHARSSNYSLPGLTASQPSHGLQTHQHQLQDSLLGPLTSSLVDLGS
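Homogeneous AlphaScreen proximity assay pairing GST-Six1 with His-tagged Eya2 (added as 5X mix: 250 nM and 500 nM) in 50 mM Tris pH 8.0, 300 mM NaCl, 1 mM TCEP. Glutathione donor and nickel acceptor beads; 1 h, 37 °C, dark.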
Active calls of the source: *; ? = inconclusive; · = no result given. This is a sample that favours compounds with a hit; in the whole collection about 0.58% have one here. Unless noted, calls follow the shape of the dose curve; as a rule, active = well fitted curve in the direction sought with a large enough effect; inconclusive = small, poorly fitted or top-dose-only effect, or another doubt; inactive = no such curve, though single readings can be large; an effect the other way counts as inactive or inconclusive.

SMILES	GRP78 ERSR act	Eya2 inh	CtBP-E1A inh	Six1-Eya2 blk
Cc1ccc(NC(=O)CSc2n[nH]c(-c3ccccn3)n2)cc1	-2.1%	-4.4%	-90.5*	-77.4*
COc1ccc2c(c1)OC(C)CN(CCC(=O)NCC1OCCc3ccccc31)C2 (centres undefined)	-3.1%	·	·	·
COc1cc(OC)c(CN2CCOc3ccc(CN4CCC(O)CC4)cc3C2)c(OC)c1	-6.7%	·	·	·
CCN(CC)c1ccc(/C=N\N2CCN(Cc3ccc(C)cc3)CC2)cc1	-1.3%	-0.4%	?	-65.5*
O=C(CSc1n[nH]c(-c2ccc(Cl)cc2Cl)n1)Nc1ccccn1	-1.3%	18.2%	-14.3	-16.2
COc1ccc(/C=C/C(=O)Oc2ccc(/C=N/NC(=O)c3ccccc3)cc2)cc1OC	-1.1%	-6.5%	-75.0*	1.9
CN(C)c1ccc(N=Nc2ccc3ncccc3c2)cc1	-4.5%	·	-29.0	?
CCCS(=O)(=O)NCc1c(C)ncc2c1CCN(C(=O)c1ccc3[nH]c4c(c3c1)CCCC4)C2	2.5%	·	·	·
CCOC(=O)Cc1c(C)nc2c(-c3ccccc3)c(-c3ccccc3)[nH]n2c1=O	-0.9%	9.1%	?	-75.2*
Nc1nc(-c2ccccn2)nc(N)c1Cc1ccc(Cl)cc1Cl	2.6%	3.6%	-91.1*	-80.4*
OCC[C@@H]1C[C@H](O)[C@@H](O)[C@]2(OCCc3ccccc32)O1	-0.4%	6.9%	10.2	-83.2*
C[n+]1ccnc2ccccc21	-10.8%	·	·	·
COc1ccc(OC)c(-c2ccnc(-n3ncc(C(=O)N(C)CCO)c3C3CC3)n2)c1	2.1%	·	·	·
COc1cc(-c2nnc(SCC(=O)Oc3ccccc3Cl)o2)cc(OC)c1OC	22.4µM*	·	·	·
CCc1nc(NCCCn2ccnc2)c2oc3ccccc3c2n1	1.2%	-11.9%	-8.4	-9.2
COc1cccc(/C=N/NC(=O)c2ccoc2C)c1O	-8.8%	0.1%	-91.9*	-74.4*
COc1ccc2ccccc2c1CN1CCc2nnc(C(NS(C)(=O)=O)C(C)C)n2CC1 (centres undefined)	-0.7%	·	·	·
CCC1CCCCN1S(=O)(=O)c1ccc(NC(=O)c2cccs2)cc1 (centres undefined)	-1.2%	1.9%	-13.0	-2.6
COc1cccc(-c2ccnc(-n3ncc(C(=O)NCC4(N5CCCCC5)CCCC4)c3C)n2)c1	-5.0%	·	·	·
CCC1CCCCN1S(=O)(=O)c1ccc(NC(=O)CSc2ncccc2C(=O)O)cc1 (centres undefined)	-3.4%	15.5%	5.4	-83.5*
O=C(c1c(O)c2ccccc2oc1=O)C1CCC1	-4.3%	-1.5%	4.8	7.1
O=S(=O)(Nc1cccc2ncccc12)c1cccs1	-12.8%	7.7%	-89.5*	-91.8*
Cc1c(CC(=O)NCCCC(=O)O)c(=O)oc2cc3occ(-c4ccccc4)c3cc12	0.8%	2.4%	-28.1	?
O=S(=O)(Nc1nccs1)c1ccc(NCc2cc(Br)cc(Br)c2O)cc1	-4.6%	-20.8%	·	-90.4*
O=C(N/N=C/c1c(O)ccc2ccccc12)c1ccc(CO)nc1	-3.8%	18.3%	-92.0*	-86.7*
SMILES	GRP78 ERSR act	Eya2 inh	CtBP-E1A inh	Six1-Eya2 blk
O=[N+]([O-])c1cc(O)c2ncccc2c1	-0.6%	7.2%	-93.8*	-82.7*
CC(C)(C)n1ncc2c(=O)n(Cc3ccc(C(F)(F)F)cc3)cnc21	-8.3%	·	·	·
Cc1cc(-c2nnc3n2N=C(c2ccc(-c4ccccc4)cc2)CS3)n[nH]1	-5.8%	10.2%	-68.5*	-72.0*
Cn1cccc1C(=O)Nc1nc(-c2ccccn2)cs1	6.9%	-8.1%	-89.1*	-85.5*
O=S(=O)(Cc1ccccc1Cl)N1CCCC1	-5.7%	6.1%	-78.7*	2.2
NC(=S)NN=Cc1nccc2c(N)cccc12	-5.4%	·	-88.4*	-92.9*
COc1ccc(N)c2c1C(=O)c1ccccc1C2=O	-0.1%	-11.2%	?	-11.0
COc1ccccc1/C=C\C(=O)NCC(=O)N/N=C/c1ccc(O)cc1O	-3.1%	1.7%	-74.0*	-80.0*
O=C(N/N=C/C(Cl)=C/c1ccccc1)c1ccccc1F	4.6%	-24.0%	?	2.2
COc1cc(CN2CCC3(CC2)c2ccccc2[C@@H](NC(=O)c2ccccc2OC)[C@@H]3O)ccc1F	-2.2%	·	·	·
Cc1ccc(C(=O)COC(=O)CSc2cccc3cccnc23)c(C)c1	?	·	-76.8*	0.0
O=C(Oc1ccc(Cl)c2cccnc12)N1CCOCC1	-0.8%	-6.9%	-1.0	1.4
O=C(Nc1nc(-c2ccccn2)cs1)c1ccc(Cl)s1	1.8%	32.3%	?	?
O=C(NCCCn1ccnc1)C(=O)NCC1OCCN1S(=O)(=O)c1ccc(F)cc1 (centres undefined)	-2.0%	-7.2%	-73.3*	-76.6*
COc1ccccc1N(CC(=O)N/N=C/c1c(O)ccc2ccccc12)S(C)(=O)=O	-5.0%	-2.5%	?	-71.1*
COc1cccc(/C=N/NC(=O)C(=O)NCc2ccco2)c1O	-0.2%	-5.6%	-97.3*	-89.3*
CCNC(=O)C(=O)N/N=C/c1cc([N+](=O)[O-])ccc1O	-2.3%	10.0%	-94.3*	-92.2*
O=[N+]([O-])c1ccccc1Nc1ccccc1	-2.5%	-6.6%	?	-67.1*
COC(=O)CSc1nnc(CNc2nc(-c3ccccc3)cs2)n1C	-2.3%	3.3%	-26.6	?
Cc1cc2c(c(-c3nc4ccccc4s3)c1)OC(CNC(=O)CCc1cccnc1)C2 (centres undefined)	-1.9%	·	·	·
Cc1cnc(C)c(-c2cc(F)cc3c2OC(CNC(=O)Cc2ccccc2C)C3)n1 (centres undefined)	-5.2%	·	·	·
COc1cccc(/C=N/NC(=O)c2c(-c3ccccc3)noc2C)c1O	13.6%	7.3%	-91.4*	-89.6*
O=C1C(NS(=O)(=O)c2ccc(Br)cc2)=C(N2CCCCC2)C(=O)c2ccccc21	-3.8%	-2.8%	·	?
O=c1c(CN2CCN(c3ccccn3)CC2)coc2ccccc12	0.8%	-12.0%	-5.9	11.8
O=C(CSc1n[nH]c(-c2ccccn2)n1)Nc1ccc(Cl)cc1	-4.5%	-11.8%	-92.4*	-90.8*
SMILES	GRP78 ERSR act	Eya2 inh	CtBP-E1A inh	Six1-Eya2 blk
COC(=O)C1CCN(Cc2ccc3c(c2)CN(C(=O)c2cc4cc(F)ccc4[nH]2)CCO3)CC1	-1.3%	·	·	·
S=C(NN=Cc1ccccn1)N(Cc1ccccn1)Cc1ccccn1	-0.4%	·	-94.1*	-90.9*
CS(=O)(=O)c1ccc(-c2cccc3c2OC(CNC(=O)c2ccnc(Cl)c2)C3)cc1 (centres undefined)	-5.9%	·	·	·
COc1ccc(/C=N/Nc2ncnc(Cl)c2N)cc1OC	5.1%	2.7%	-23.2	-28.9
CC(=O)NC(CCC(N)=O)C(=O)O (centres undefined)	-1.9%	·	·	·
Cc1cccnc1Nc1nc(-c2ccccn2)cs1	-4.8%	-17.2%	-94.9*	-78.5*
O=C(COc1ccc(-c2ccccc2)cc1)N1CCN(C(=O)c2cccs2)CC1	0.1%	-0.7%	7.0	-74.1*
C=C[C@]1(C)C[C@@H](OC(=O)CO)[C@]2(C)C(C)CC[C@]3(CCC(=O)[C@H]32)[C@@H](C)[C@@H]1O (some centres undefined)	-1.6%	·	·	·
CC(Oc1ccccc1)C(=O)Nc1nc(-c2ccccn2)cs1 (centres undefined)	5.0%	-0.4%	-86.6*	-67.5*
O=C1c2ccccc2-c2onc3ccc(NCCCn4ccnc4)c1c23	-2.7%	?	14.0	-78.2*
